Measured values published in the supplement of paper PMC8253809.
Values joined by “and” are separate entries in the source; they are usually repeats but may differ in a detail not shown here. Equal entries are not always repeated.

How the values were obtained:
Assay in all cases: growth inhibition (% activity, log2 RLU normalised to DMSO / staurosporine); higher = more growth inhibition
Details in all cases: 33 µM
DIPGX29 = tested on: DIPGX29 (H3.3 K27M diffuse intrinsic pontine glioma line)
How it was run: (§1)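 The growth-inhibition value comes from CellTiter-Glo luminescence, log2-transformed, normalised per plate to % activity between solvent and positive control wells, and taken as the median over replicates. Treatment of pHGG cell lines and H9-derived neural stem cells with approved drugs was at a single final concentration of about 33 μM, in triplicate, for 7 days at 37 °C, 5% CO2.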

DIPGX37 = tested on: DIPGX37 (H3.3 K27M diffuse intrinsic pontine glioma line)
How it was run: as §1

DIPGX7 = tested on: DIPGX7 (H3.3 K27M diffuse intrinsic pontine glioma line)
How it was run: as §1

DIPGX9 = tested on: DIPGX9 (diffuse intrinsic pontine glioma line)
How it was run: as §1

HGGX39 = tested on: HGGX39 (paediatric high-grade glioma line)
How it was run: as §1

HGGX6 = tested on: HGGX6 (H3.3 G34R paediatric high-grade glioma line)
How it was run: as §1

HNSC = tested on: HNSC
How it was run: as §1

SUDIPGIV = tested on: SUDIPGIV (diffuse intrinsic pontine glioma line)
How it was run: as §1

SUDIPGVI = tested on: SUDIPGVI (diffuse intrinsic pontine glioma line)
How it was run: as §1

SUDIPGXIII = tested on: SUDIPGXIII (diffuse intrinsic pontine glioma line)
How it was run: as §1

Compound	growth inhibition (DIPGX29)	growth inhibition (DIPGX37)	growth inhibition (DIPGX7)	growth inhibition (DIPGX9)	growth inhibition (HGGX39)	growth inhibition (HGGX6)	growth inhibition (HNSC)	growth inhibition (SUDIPGIV)	growth inhibition (SUDIPGVI)	growth inhibition (SUDIPGXIII)
Cc1ccccc1N1C(=O)c2cc(S(N)(=O)=O)c(Cl)cc2NC1C (stereo not given)	-2.6%	0.236%	-3.01%	-0.0701%	-1.7%	-0.825%	-3.02%	-1.65%	-1.57%	-0.324%
CO[C@H]1/C=C/O[C@@]2(C)Oc3c(C)c(O)c4c(O)c(c5c(nc6cc(C)ccn65)c4c3C2=O)NC(=O)/C(C)=C\C=C\[C@H](C)[C@H](O)[C@@H](C)[C@@H](O)[C@@H](C)[C@H](OC(C)=O)[C@@H]1C	-0.23%	1.09%	0.284%	1.81%	1.27%	1.5%	0.942%	-1.07%	1.39%	-1.05%
CCn1cc(C(=O)O)c(=O)c2cc(F)c(N3CCN(C)CC3)cc21	0.946%	0.351%	1.65%	1.44%	2.84%	0.565%	3.22%	1.47%	1.27%	1.57%
O=C1CCC(N2C(=O)c3ccccc3C2=O)C(=O)N1 (stereo not given)	-2.65%	-1.06%	-0.846%	-1.66%	-0.665%	-1.64%	-7.47%	-2.51%	-2.2%	-0.0477%
CC(C)OC(=O)OCOP(=O)(CO[C@H](C)Cn1cnc2c(N)ncnc21)OCOC(=O)OC(C)C	-0.149%	-0.362%	0.933%	1.84%	4.93%	2.27%	0.819%	0.684%	0.813%	1.94%
CC[C@H]1OC(=O)[C@H](C)[C@@H](O[C@H]2C[C@@](C)(OC)[C@@H](O)[C@H](C)O2)[C@H](C)[C@@H](O[C@@H]2O[C@H](C)C[C@H](N(C)C)[C@H]2O)[C@](C)(OC)C[C@@H](C)C(=O)[C@H](C)[C@@H](O)[C@]1(C)O	-1.86%	0.02%	-2.66%	-0.349%	1.64%	0.562%	-3.32%	-2.12%	-0.602%	-13%
CN(C)C/C=C/C(=O)Nc1cc2c(Nc3ccc(F)c(Cl)c3)ncnc2cc1O[C@H]1CCOC1	21.1%	8.76%	29.6%	14.3%	11.5%	47.5%	59.4%	10.9%	-0.744%	0.97%
CCc1cccc2c3c([nH]c12)C(CC)(CC(=O)O)OCC3 (stereo not given)	1.41%	0.479%	3.29%	0.48%	2.3%	0.44%	2.88%	-3.78%	1.87%	1.77%
CSc1ccc2c(c1)N(CCC1CCCCN1C)c1ccccc1S2 (stereo not given)	1.58%	0.408%	-0.0552%	-0.344%	2.69%	-0.282%	7.39%	0.193%	-0.552%	0.0949%
Nc1ccc(C(=O)O)c(O)c1	0.612%	1.18%	0.982%	0.745%	1.12%	1.72%	-0.259%	0.343%	-1.22%	-1.06%
NCCc1ccc(O)c(O)c1	-0.86%	1.63%	-0.591%	0.714%	0.908%	-1.23%	5.73%	1.26%	0.907%	-1.27%
O=C(O)Cc1ccccc1Nc1c(Cl)cccc1Cl	-1.37% and -2.99% and -0.71%	-1.99% and -1.73% and 0.418%	-1.57% and -1.88% and -1.25%	-1.08% and -0.109% and -0.719%	-2.62% and -2.86% and 0.69%	0.514% and 2.52% and -0.0763%	-3.6% and -4.25% and -2.46%	-6.51% and -6.18% and -5.78%	-1.69% and -1.9% and -1.43%	-0.705% and -7.4% and 0.367%
C[C@@H](O)[C@H]1C(=O)N2C(C(=O)O)=C(S[C@@H]3CN[C@H](C(=O)N(C)C)C3)[C@H](C)[C@H]12	-2.93%	0.205%	-1.37%	-0.242%	-2.33%	-3.05%	4.4%	-2.08%	-2.04%	0.717%
O=C(CCNNC(=O)c1ccncc1)NCc1ccccc1	-2.81%	1.16%	-0.869%	-2.76%	-1.32%	-1.96%	2.79%	-2.06%	-1.86%	0.338%
CC(C(=O)O)c1ccc2c(c1)[nH]c1ccc(Cl)cc12 (stereo not given)	-0.444%	-0.934%	0.549%	-0.825%	-0.747%	0.65%	-2.15%	-2.81%	-0.161%	-6.63%
CCCc1ncc(C[n+]2ccccc2C)c(N)n1	-4.8%	-1.21%	-0.627%	-2.23%	-2.8%	-3.52%	7.92%	-2.86%	-5.24%	0.241%
N[C@@H](CSCCCO)C(=O)O	-3.76%	-2.47%	0.0116%	-2.7%	-4.4%	-5.11%	22.1%	-4.19%	-9.19%	-0.641%

Compound	growth inhibition (DIPGX29)	growth inhibition (DIPGX37)	growth inhibition (DIPGX7)	growth inhibition (DIPGX9)	growth inhibition (HGGX39)	growth inhibition (HGGX6)	growth inhibition (HNSC)	growth inhibition (SUDIPGIV)	growth inhibition (SUDIPGVI)	growth inhibition (SUDIPGXIII)
CC(=O)N[C@H]1[C@H]([C@H](O)[C@H](O)CO)OC(C(=O)O)=C[C@@H]1NC(=N)N	1.23%	2.89%	2.14%	1.62%	1.17%	-2.7%	7.75%	1.46%	2.82%	2.15%
Nc1nc2c(ncn2COCCO)c(=O)[nH]1	-1.73%	1.12%	1.01%	0.254%	1.26%	-2.13%	5.44%	-0.972%	-0.331%	0.201%
C[C@H](CCC(=O)O)[C@H]1CC[C@H]2[C@@H]3CC[C@@H]4C[C@H](O)CC[C@]4(C)[C@H]3CC[C@]12C	-0.532%	-0.978%	-2.9%	-2.11%	0.371%	-1.49%	-2.18%	-1.6%	-1.83%	1.26%
O=C1CC[C@@H](C(=O)N2CSC[C@H]2C(=O)O)N1	2.29%	1.19%	1.62%	1.89%	3.63%	2.97%	2.12%	1.86%	2.32%	-0.296%
C=C1/C(=C\C=C2/CCC[C@]3(C)[C@@H]([C@H](C)/C=C/[C@H](C)C(C)C)CC[C@@H]23)C[C@@H](O)C[C@@H]1O	0.433%	1.95%	5.3%	2.6%	3.71%	2.65%	3.33%	0.335%	1.4%	1.03%
C[C@H](N)[C@H](O)c1cccc(O)c1	2.35%	0.0235%	1.7%	1.54%	5.08%	0.73%	3.77%	1.73%	4.42%	1.04%
O=C(O[C@H]1CN2CCC1CC2)N1CCc2ccccc2[C@@H]1c1ccccc1	1.49%	-0.261%	-0.506%	-0.425%	1.75%	0.102%	-0.949%	-0.487%	1.06%	1.13%
O=C(NCCN1CCOCC1)c1ccc(Cl)cc1	0.0777%	-0.588%	-0.129%	-0.472%	-0.0669%	-0.698%	-1.63%	-0.786%	-1.17%	0.934%
COc1cc(/C=C/C(=O)N2CCN(CC(=O)N3CCCC3)CC2)cc(OC)c1OC	-0.327%	0.826%	-0.108%	-0.784%	0.66%	-2.67%	17.5%	0.556%	-3.03%	-1.16%
CCOc1nc2cccc(C(=O)O)c2n1Cc1ccc(-c2ccccc2-c2nnn[nH]2)cc1	0.354%	-0.496%	0.489%	-0.089%	0.622%	1.65%	1.93%	-0.153%	0.98%	-0.345%
CCCCCN(C)CCC(O)(P(=O)(O)O)P(=O)(O)O	-3.97%	2.62%	-1.48%	-0.821%	0.759%	-3.74%	5.06%	-4.22%	-0.622%	0.0777%
CC#CCn1c(N2CCC[C@@H](N)C2)nc2c1c(=O)n(Cc1nc(C)c3ccccc3n1)c(=O)n2C	-0.103%	-1.17%	-2.97%	-0.000837%	0.6%	-0.836%	-2.39%	-2.46%	-1.81%	-0.213%
CC(=O)OCC(=O)[C@@]1(O)[C@H](C)C[C@H]2[C@@H]3CCC4=CC(=O)C=C[C@]4(C)[C@@]3(F)[C@@H](O)C[C@@]21C	6.47%	3.67%	1.89%	6.29%	6.91%	5.01%	2.34%	5.88%	3.94%	1.28%
Cc1noc(NS(=O)(=O)c2ccc(N)cc2)c1C	-0.149%	-0.401%	-0.198%	-0.0916%	2.16%	-1.61%	29.4%	-0.587%	-0.478%	-3.55%
O.O=[Si]=O.O=[Si]=O.O=[Si]=O.O=[Si]=O.[O]=[Mg].[O]=[Mg].[O]=[Mg]	-0.0369%	-0.00885%	-1.3%	0.668%	1.22%	0.613%	-1.22%	0.589%	0.8%	0.62%
CCCSc1nc(N[C@@H]2C[C@H]2c2ccc(F)c(F)c2)c2nnn([C@@H]3C[C@H](OCCO)[C@@H](O)[C@H]3O)c2n1	2.23%	3.23%	4.99%	1.97%	5.25%	1.74%	20.6%	3.4%	3.52%	0.841%
NNC(=O)c1ccncc1	3.87%	-2.25%	1.93%	0.954%	0.333%	-0.478%	44.1%	3.88%	-2.88%	-0.311%
